# Measured values: PubChem BioAssay AID894 (National Center for Advancing Translational Sciences (NCATS), 2007)
# Where “and” joins values, the source holds several entries; their conditions need not be identical. Equal entries are not always repeated. The whole screen tested about 150,000 compounds, of which about 6,500 (4.3%) were called active. About 12% were inconclusive and are not listed. Shown is part of a subset that was picked to be rich in actives. A number with no mark means an inactive call. Calls come from the whole dose curve; as a rule, active = well fitted inhibition curve with a large enough effect (not every such curve was filed as active); inconclusive = small, poorly fitted or top-dose-only effect, or another doubt; inactive = no such curve, though single readings can be large or run the other way.
# Biological target: 15-hydroxyprostaglandin dehydrogenase [NAD(+)] (Homo sapiens) (UniProt P15428)
# Assay: qHTS Assay for Inhibitors of HPGD (15-Hydroxyprostaglandin Dehydrogenase)
# Conditions: purified HPGD, NADH fluorescence kinetic, PGE2 substrate; activity change, negative = inhibition: stronger effect = lower value
# How it was run: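 NADH formation kinetics: reaction with 30 uM PGE2 and 1 mM NAD+ (final), 20 nM enzyme, Tris-HCl pH 8 with Tween 20, after 15 min compound preincubation at room temperature. Fluorescence change, last versus first of five reads.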
# % is set by controls: 0 for no effect and ±100 for the full control effect; potency is the fitted concentration of half-maximal effect.
# Chain of 15-hydroxyprostaglandin dehydrogenase [NAD(+)] (Homo sapiens) (P15428 whole entry, looked up): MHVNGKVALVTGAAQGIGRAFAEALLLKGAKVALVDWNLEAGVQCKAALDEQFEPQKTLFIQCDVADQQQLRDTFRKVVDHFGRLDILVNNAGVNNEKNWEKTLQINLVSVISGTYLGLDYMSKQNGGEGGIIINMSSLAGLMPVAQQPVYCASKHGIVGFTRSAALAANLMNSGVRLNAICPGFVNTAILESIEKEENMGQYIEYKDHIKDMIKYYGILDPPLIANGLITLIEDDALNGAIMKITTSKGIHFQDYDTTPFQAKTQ
Compound,"activity change, negative = inhibition",Potency
COC(=O)C(NC(=O)c1ccc(OC)cc1)(Nc1ncc(S(=O)(=O)c2ccc([N+](=O)[O-])cc2)s1)C(F)(F)F (configuration not stated),–,15.8 µM (active)
COc1cccc(N(CC(=O)N2CCc3ccccc3C2)S(C)(=O)=O)c1,-5.24%,–
Cc1cc(C(=O)NNC(=S)Nc2ccccc2C)cs1,-17.5%,–
Oc1c(C=Nc2cccc3nsnc23)ccc2ccccc12,–,25.1 µM (active)
C=CCOc1c(Br)cc(/C=N\n2nnnc2N)cc1OC,-12.6%,–
Cc1ccc(C(=O)c2c(NC(=O)c3ccncc3)sc3c2CCCC3)cc1,-22.2%,–
Cc1c(/C=N/N2C(=O)C3C4C=CC(C4)C3C2=O)c2ccccc2n1C (configuration not stated),-1.58%,–
CC1CCCC(NC(=O)CSc2nccn2C)C1C (configuration not stated),-27.8%,–
CCOC(=O)c1c(C)[nH]c(C(=O)COc2ccc3c(c2)OCO3)c1C,-6.28%,–
CCCCCCCC1=Cc2ccc(F)cc2C(C(C(=O)OC)C(=O)OC)N1C(=O)OC (configuration not stated),-2.63% and -13.1%,–
COc1cc(/C=N/n2c(C)n[nH]c2=S)ccc1OCc1ccccc1,–,5.62 µM (active)
CC(C)(C)C1CCc2c(sc3nc(SCC(N)=O)nc(N)c23)C1 (configuration not stated),–,28.2 µM (active)
Cc1[nH]n(-c2cccc(Cl)c2)c(=O)c1/C=N/n1c(C)nc2ccccc2c1=O,-20.7%,–
CCC1CCCCN1C(=S)Nc1ccc(C(C)=O)cc1 (configuration not stated),-21.2%,–
Cc1cc(C(=O)N/N=C/c2ccc(O)c([N+](=O)[O-])c2)c(C)n1-c1ccc(F)cc1,-20.1%,–
CNC(=O)/C(C#N)=C/c1c(F)cccc1Cl,-9.42%,–
Cc1nnc(SCC(=O)N2CCOCC2)[nH]c1=O,-12.2%,–
CCCCC/C=C\C/C=C\CCCCCCCCCC(=O)O,-12.4%,–
CC(=O)Nc1cccc(/C(C)=N/NC(=O)c2c(-c3ccccc3Cl)noc2C)c1,-6.16%,–
Cc1ccc(N/N=C2\COC(C)(C)CC2=O)cc1,-19.3%,–
Cc1ccc(C(=O)C(=S)N2CCOCC2)cc1,-3.51%,–
COc1cccc(NC(=S)NCc2ccco2)c1,–,11.2 µM (active)
COc1cccc2c(O)cc(=O)n(C)c12,-2.82%,–
COc1cc(C2CC(=O)N3CN(Cc4ccccc4)CSC3=C2C#N)ccc1OCc1ccccc1 (configuration not stated),–,10 µM (active)
O=c1c2c(ncn1Cc1ccccc1)nc1n2CCC1,-17.9%,–

Compound,"activity change, negative = inhibition",Potency
COc1cc(C(=O)Nc2nccs2)cc(OC)c1OC,-15.1%,–
N=C1C(=O)OCC1c1ccccc1NC(=O)CN1CCCCC1 (configuration not stated),-11.6%,–
CCOC(=O)CNC(=O)/C=C/c1c(Cl)cccc1Cl,-4.86%,–
Cc1ccc(CCCOC(=O)C[N+]2(C)CCCC2)cc1,-8.3%,–
Cc1ccc(C(=O)N2CCCCCC2)cc1Br,–,5.01 µM (active)
O=C(O)Cc1ccc(-c2ccccc2)cc1,-9.59% and -19%,–
CCC(C)(C(=O)Nc1ccccc1C)N(C(=O)CNC(C)=O)c1ccc(C)cc1 (configuration not stated),1.96%,–
CCOc1ccc(/C=N/NC(=O)C(C)Sc2ccccn2)cc1OCC (configuration not stated),-18.1%,–
CCCc1cc(=O)[nH]c(SCc2ccc(C#N)cc2)n1,–,15.8 µM (active)
O=C(C(=O)N1CCc2ccccc2C1)N1CCc2ccccc2C1,-4.51%,–
Cn1c(-c2ccc(F)cc2)cnc1SCC(=O)NCc1ccco1,–,31.6 µM (active)
Cc1ccc(NC(=O)CC2S/C(=N/N=C3\CCCc4ccccc43)NC2=O)cc1 (configuration not stated),-13.9%,–
COc1ccccc1OCCC(=O)OCC(=O)NCc1ccccc1,-9.44%,–
Cc1ccc(-c2noc(-c3ccccc3C(=O)NCC3CCCO3)n2)cc1 (configuration not stated),-6.63%,–
CCOC(=O)C1=C(c2ccc(OC)cc2)C(=O)c2ccccc2C1=O,-6.53%,–
COc1ccc(Br)cc1C(=O)NC(=S)Nc1cc(-c2nc3ccccc3[nH]2)ccc1C,–,28.2 µM (active)
COc1ccc(O[C@H]2C=C[C@@H](c3ccccc3)O[C@@H]2CO/N=C/C[C@@H]2C=C[C@H](OC(C)=O)[C@@H](COC(C)=O)O2)cc1,-8.59%,–
COC(=O)c1ccc(CSc2nc3cc(Cl)ccc3o2)cc1,-20.6%,–
O=C(O)C1CC=CCC1C(=O)Nc1ccccc1C(=O)N1CCN(c2ccccc2)CC1 (configuration not stated),-1.15%,–
CCOC(=O)C1Sc2[nH]c(=O)sc2C(c2ccc(Cl)cc2)C1C(=O)OCC (configuration not stated),–,3.98 µM (active)
CN(c1ccc(C(=O)N2CCc3ccccc3C2)cc1)S(C)(=O)=O,–,14.1 µM (active)
O=C(NC1CC1)c1ccc2c(c1)NC(=O)c1ccccc1S2,–,20 µM (active)
Cc1ccc(CN2CCN(/N=C/c3cccnc3)CC2)c(C)c1,-0.74%,–
CCOc1ccccc1/C=c1\sc2nc(-c3ccco3)nn2c1=O,–,17.8 µM (active)
CCOc1ccc(N2C(=O)/C(=C/c3ccc(C)o3)N(C)C2=S)cc1,-30%,–

Compound,"activity change, negative = inhibition",Potency
CCS(=O)(=O)N1Cc2ccccc2CC1C(=O)Nc1nc2ccc(F)cc2s1 (configuration not stated),-14%,–
Cc1ccc(N(Cc2cc3ccccc3[nH]c2=O)C(=O)c2cccs2)cc1,-11%,–
CC(C)(C)C(=O)NC(NC(=S)Nc1ccc(S(N)(=O)=O)cc1)C(Cl)(Cl)Cl (configuration not stated),-0.407%,–
C=CCNC(=O)CSc1nc2sc(C)c(C)c2c(=O)[nH]1,–,14.1 µM (active)
O=C(CSc1nnc(Nc2ccccc2)s1)Nc1cccnc1Cl,-3.17%,–
C[C@H]1Cc2c(-c3ccccc3)nc3c(c2CO1)CN(S(=O)(=O)c1ccc(Cl)c2nonc12)CC3,-7.2%,–
CCCn1c(C(O)c2ccc(OCC)cc2)nc2ccccc21 (configuration not stated),-9.25%,–
CCOc1ccc(NC(=O)CSc2ncnc3c2sc2ccccc23)cc1,-9.21%,–
CCCc1cc(=O)[nH]c(SCC(=O)N2CCN(S(=O)(=O)c3ccc(C)cc3C)CC2)n1,-0.796%,–
N=c1c2c3c(sc2ncn1N)CCCCC3,-10.1%,–
CCC(CC)c1nnc(NC(=O)/C=C/c2ccco2)s1,-29.6%,–
CC(C)c1ccc(Nc2nnc(SCC(=O)c3nnc(-c4ccccc4)o3)s2)cc1,–,31.6 µM (active)
Cc1ccc(N(CC(O)CN2CCCC2)S(=O)(=O)c2ccccc2)cc1 (configuration not stated),-2.29%,–
O=C(COC(=O)c1cc2c(s1)CCCC2)NCc1ccccc1Cl,-9.08%,–
CCOC(=O)C1=C(C)OC(N)=C(C#N)C1c1cncc(-c2ccc(F)cc2)c1 (configuration not stated),-9.79%,–
N#Cc1ccccc1NC(=O)COc1c(Br)cc(Br)c2cccnc12,-10%,–
c1ccc(COc2nsnc2N2CCOCC2)cc1,-17.1%,–
CCOc1ccc(C(=O)Nc2nccs2)cc1[N+](=O)[O-],-16.3%,–
Cc1ccc(F)cc1NC(=O)c1ccc2c(c1)OCO2,–,20 µM (active)
CCOC(=O)c1c(C)[nH]c(C)c1C(=O)CSc1nc(N)cc(N)n1,-1%,–
CCOc1ccccc1NC(=O)C1CCC(CNc2c(N3CCOCC3)c(=O)c2=O)CC1 (configuration not stated),-25.1%,–
CCCNC(=O)NC(=O)COC(=O)CC(NC(N)=O)c1ccc(Cl)cc1 (configuration not stated),-4.57%,–
C/C(Cc1ccccc1)=N\NC(=O)CNC(=O)c1cccc(Br)c1,-6.55%,–
COc1ccc(O)c(C(=O)c2cnc3onc(C(C)C)c3c2)c1,-14.6%,–
CCCCCCCCCOC1OC(CO)C(O)C(O)C1NC(C)=O (configuration not stated),-3.92%,–

Compound,"activity change, negative = inhibition",Potency
NS(=O)(=O)c1ccc(CNC(=O)c2ccc(Cl)cc2[N+](=O)[O-])cc1,-16.4%,–
O=C(Nc1ccccc1)c1nnsc1S(=O)(=O)c1ccc(Cl)cc1,–,11.2 µM (active)
COc1ccc(S(=O)(=O)NC(C)C(=O)Nc2cccc([N+](=O)[O-])c2)cc1 (configuration not stated),-10.4%,–
N#C/C(=C/c1cccc([N+](=O)[O-])c1)c1nnc2n1CCCCC2,–,20 µM (active)
COC(=O)C1=C(C(=O)OC)[C@@H]2N(C)c3ccccc3[C@@]23C[C@@H](C(=O)OC)N(S(=O)(=O)c2ccc(Br)cc2)C3=N1,0.758%,–
Cc1ccc2nsnc2c1NC(=O)c1ccccc1[N+](=O)[O-],-15.8%,–
COc1ccc(-n2nnc3c(=O)n(CC(=O)N4CCC(Cc5ccccc5)CC4)cnc32)cc1,-23.8%,–
N#Cc1ccc(C(=O)Nc2nc(-c3cccs3)c(C(=O)C(F)(F)F)s2)cc1,3.33%,–
Cn1cccc1C(=O)Nc1nccs1,–,31.6 µM (active)
CC(Nc1oc(-c2ccccc2)nc1-c1ccccc1)c1ccccc1 (configuration not stated),0.641% and -7.86%,–
O=C(CN1CCN(S(=O)(=O)c2ccc(Br)cc2)CC1)Nc1ccccc1C(=O)c1ccccc1,-12.5%,–
O=C(COC(=O)/C=C/c1cccc(Cl)c1)NCCc1ccccc1,-5.17%,–
O=C(CC1NCCNC1=O)Nc1cc(Cl)cc(Cl)c1 (configuration not stated),-10.9%,–
O=C(CSc1nnc(-c2cccs2)n1-c1ccccc1)NCc1ccco1,-2.44%,–
Cc1n[nH]c(=S)n1/N=C/c1ccc(Br)o1,-10%,–
Cc1c(Cl)c([N+](=O)[O-])nn1CCCC(=O)NC(C)c1ccccc1 (configuration not stated),-2.71%,–
O=C(CSc1nc(-c2ccco2)cc(C(F)(F)F)n1)NCc1cccs1,-3.58%,–
N#Cc1ccsc1NC(=O)CN1CCN(S(=O)(=O)c2cc(Cl)ccc2Cl)CC1,-24.3%,–
COc1ccc(S(=O)(=O)Nc2ccc(O)c(Sc3nc4ccccc4s3)c2)cc1,–,25.1 µM (active)
Cc1ccc2c(c1)C1CN(C)CCC1N2C(=O)c1ccccc1NS(=O)(=O)c1ccc(F)cc1C (configuration not stated),-6.43%,–
C[N+]1(CC(O)COc2ccccc2)CCN(C(=O)c2ccc([N+](=O)[O-])cc2)CC1 (configuration not stated),-8.27%,–
CCN(CC)C(=O)CSc1nnc(-c2cccc(OC)c2)o1,-11.1%,–
